# Test results from paper PMC5540273 (PLoS ONE, 2017).
# Assays:
# Conditions in all cases: concentration: 1 μM, replicates: in singlicate; n = 1
# CSNK2A2 = test system: CSNK2A2
# CTK = test system: T1, CTK
# T1 construct: gene MATK
# DAPK1 = test system: DAPK1
# DAPK2 = test system: DAPK2
# DAPK3 = test system: DAPK3
# DCAMKL1 = test system: T2, DCAMKL1
# T2 construct: gene DCLK1
# DCAMKL2 = test system: T3, DCAMKL2
# T3 construct: gene DCLK2
# DCAMKL3 = test system: T4, DCAMKL3
# T4 construct: gene DCLK3
# DDR1 = test system: DDR1
# DDR2 = test system: DDR2
# DLK = test system: T5, DLK
# T5 construct: gene MAP3K12
# DMPK2 = test system: T6, DMPK2
# T6 construct: gene CDC42BPG
# DMPK = test system: DMPK
# DRAK1 = test system: T7, DRAK1
# T7 construct: gene STK17A
# DRAK2 = test system: T8, DRAK2
# T8 construct: gene STK17B
# DYRK1A = test system: DYRK1A
# DYRK1B = test system: DYRK1B
# DYRK2 = test system: DYRK2
# EGFR = test system: EGFR
# EIF2AK1 = test system: EIF2AK1
# 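Further: KINOMEscan kinase panel screen.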
SMILES,%Inh (CSNK2A2) [%],%Inh (CTK) [%],%Inh (DAPK1) [%],%Inh (DAPK2) [%],%Inh (DAPK3) [%],%Inh (DCAMKL1) [%],%Inh (DCAMKL2) [%],%Inh (DCAMKL3) [%],%Inh (DDR1) [%],%Inh (DDR2) [%],%Inh (DLK) [%],%Inh (DMPK2) [%],%Inh (DMPK) [%],%Inh (DRAK1) [%],%Inh (DRAK2) [%],%Inh (DYRK1A) [%],%Inh (DYRK1B) [%],%Inh (DYRK2) [%],%Inh (EGFR) [%],%Inh (EIF2AK1) [%]
Cc1nnc(-c2ccc(C)c(-c3ccc(C(=O)O)cc3)c2)o1 [GW608005],8,0,0,0,0,0,0,0,7,1,21,0,0,0,1,20,0,8,22,0
COc1ccc(CNC(=O)NC2CCN(c3ccnc(Nc4ccc(F)cc4)n3)C2)cc1 (stereo not shown) [GSK1379706],12,0,0,14,30,14,60,2,8,63,42,16,0,6,0,0,0,0,20,0
Fc1cccc(CSc2nnc(-c3ccc4c(c3)CCO4)o2)c1,33,11,3,0,0,20,0,0,0,16,0,9,0,27,18,62,37,7,17,26
COc1ccc(-c2cc3c(C)nc(N)nc3n([C@H]3CC[C@H](OCCO)CC3)c2=O)cn1,11,2,11,0,0,0,0,0,0,0,0,0,8,16,14,0,0,0,12,8
Nc1nc(N)c2nc(-c3ccccc3)[nH]c2n1 [SKF-12778],22,24,12,0,1,15,0,60,0,9,1,0,25,8,0,34,13,44,14,21
O=C(NCCNc1ccnc(Nc2ccc(F)cc2)n1)Nc1ccc2c(c1)OCO2 [GSK1379882],16,0,19,8,26,0,0,0,0,18,5,11,0,10,0,7,0,23,0,0
COc1cccc(-n2cnc3c(N)ncnc32)c1 [SKF-97416],11,48,15,0,3,0,4,0,0,21,17,7,11,37,0,12,2,39,18,35
O=C(Nc1n[nH]c2nc(-c3ccccc3)c(Cl)cc12)C1CC1 [SB-734909],34,27,9,0,0,16,18,8,17,18,22,11,0,0,0,10,3,8,14,18
COC(=O)c1c(-c2ccccc2)c2cc(Br)ccc2c(=O)n1Cc1ccc(S(C)(=O)=O)cc1,42,35,0,11,7,24,0,0,29,17,0,5,0,3,0,20,45,44,5,13
CN1C(=O)C(Nc2ccccc2)=C(c2ccccc2)C1=O [SB-300079],0,28,0,0,0,22,0,0,0,37,1,0,0,0,0,0,17,10,16,0
CCC(=O)c1c(-c2ccccc2)c2cc(Cl)ccc2c(=O)n1Cc1cc(S(C)(=O)=O)n(CC(F)F)n1,0,0,0,0,0,19,0,1,18,10,0,0,0,0,0,0,13,17,1,0
